From PubChem BioAssay come the findings set out here.

Experiment [1] concerns the target Cell division control protein 42 homolog (Homo sapiens) (UniProt P60953). The experiment is described as follows: activated mutant Cdc42 GTP-binding inhibitors, dose response, biochemical, multiplex bead flow cytometry, Bodipy-FL-GTP (AID 1333;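 active means fitted half-maximal concentration within the tested dose range, moderate curve steepness, a statistically real signal drop, and little compound fluorescence or tag-binding interference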). A general note: In flow cytometry, cells or beads pass a laser one at a time.
Experiment [2] shares this target. As to the kind of experiment: wildtype Cdc42 GTP-binding inhibitors, dose response, biochemical, multiplex bead flow cytometry, Bodipy-FL-GTP (AID 1334;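 active means fitted half-maximal concentration within the tested range, moderate curve steepness, significant signal drop, and little compound fluorescence or bead-linkage interference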). Conditions: bead-based flow cytometry, Bodipy-FL-GTP binding to GST-Cdc42; at 100 µM (top of the series) unless noted.
In experiment [3] the target is GTPase HRas (Homo sapiens) (UniProt P01112). As to the kind of experiment: inhibitors of GTP binding to wildtype Ras, dose response, biochemical, multiplex bead flow cytometry (AID 1335;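 active means fitted half-maximal concentration within 10 nM to 100 µM, steepness 0.5 to 2, significant signal drop, low assay interference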). Conditions: bead-based flow cytometry, Bodipy-GTP binding to GST-Ras; at 100 µM (top of the series) unless noted.
Chain of GTPase HRas (Homo sapiens) (P01112 whole entry, looked up): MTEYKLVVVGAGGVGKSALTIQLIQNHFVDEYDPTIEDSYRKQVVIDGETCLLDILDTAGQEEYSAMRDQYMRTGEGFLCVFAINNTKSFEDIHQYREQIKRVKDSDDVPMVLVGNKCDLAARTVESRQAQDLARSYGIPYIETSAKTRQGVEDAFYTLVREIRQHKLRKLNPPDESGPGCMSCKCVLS
Experiment [4] deals with Ras-related protein Rab-7a (dog), GTP binding. The experiment is described as follows: Rab7 GTP binding inhibitors, potency, dose response, biochemical, wildtype, multiplex bead flow cytometry (AID 1336).
The target of experiment [5] is Ras-related C3 botulinum toxin substrate 1 (Homo sapiens) (UniProt P63000). As to the kind of experiment: wildtype Rac1 GTP binding inhibitors, dose response, biochemical, multiplex bead flow cytometry (AID 1340;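 active means dose curve with midpoint inside tested range, moderate steepness, plateau gap beyond fit error, low compound glow and bead-link interference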). Conditions: GST-Rac1 beads, Bodipy-FL-GTP binding; at 100 µM (top of the series) unless noted.
Experiment [6] deals with GTPase HRas (Homo sapiens) (UniProt P01112). As to the kind of experiment: activated Ras mutant GTP binding inhibitors, dose response, biochemical, multiplex bead flow cytometry (AID 1341;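 active means dose-response curve with midpoint inside the tested range, moderate steepness, significant amplitude and little compound fluorescence or bead-attachment interference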;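 further: GST-tagged constitutively activated Ras mutant immobilized on beads and multiplexed with other GTPases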).

For part of these data: Potency and affinity values are given separately. Calls of active or inactive are those of the source. Unless noted, how the calls were made is not given here.

Chain of Cell division control protein 42 homolog (Homo sapiens) (P60953 whole entry, looked up): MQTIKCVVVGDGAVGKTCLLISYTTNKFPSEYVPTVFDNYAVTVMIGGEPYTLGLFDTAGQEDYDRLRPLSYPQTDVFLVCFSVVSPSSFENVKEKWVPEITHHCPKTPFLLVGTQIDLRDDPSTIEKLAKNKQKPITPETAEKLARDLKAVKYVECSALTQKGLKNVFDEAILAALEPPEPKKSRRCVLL

`COc1cc2[nH]c(=S)nc(NCC3CCCO3)c2cc1OC` (stereo not given): the compound was called inactive in experiment [1], in experiment [4] and in experiment [6]. The compound further returned a fluorescence, percent of control (lower = inhibition) in experiment [2] of 59.4%. The same compound showed a GTP binding, percent of control in experiment [3] of 152%. Besides, the GTP binding signal, raw median fluorescence (lower = inhibition) (MCF (arbitrary fluorescence units)) in experiment [5] was found to be 177.

`O=C(CCN1CCCC1Cc1ccccc1)c1ccc2c(c1)OCCO2` (stereo not given): the compound was called inactive in experiment [1], in experiment [4] and in experiment [6]. Moreover, the fluorescence, percent of control (lower = inhibition) in experiment [2] was 31.5%. The same compound had a GTP binding, percent of control in experiment [3] of 82.4%. This compound also yielded a GTP binding signal, raw median fluorescence (lower = inhibition) (MCF (arbitrary fluorescence units)) in experiment [5] of 236.

For the compound `COc1ccc(C(=O)Nc2nc3ccccc3[nH]2)cc1S(=O)(=O)N1CCOCC1`, the call in experiment [1], in experiment [4] and in experiment [6] was inactive. The compound also gave a fluorescence, percent of control (lower = inhibition) in experiment [2] of 32.9%. The same compound registered a GTP binding, percent of control in experiment [3] of 73.9%. The compound further showed a GTP binding signal, raw median fluorescence (lower = inhibition) (MCF (arbitrary fluorescence units)) in experiment [5] of 197.

Consider `Cc1ccc(NCC(=O)c2ccccc2)cc1Cl`, for which the compound was classed as inactive in experiment [1], in experiment [4] and in experiment [6]. The fluorescence, percent of control (lower = inhibition) in experiment [2] was determined as 36.3%. Also, in experiment [3], the GTP binding, percent of control amounted to 80.6%. In experiment [5], this compound returned a GTP binding signal, raw median fluorescence (lower = inhibition) (MCF (arbitrary fluorescence units)) of 256.

In the case of `CCOC(=O)c1nc(Nc2ccc(C(=O)OC)cc2)c2ccccc2n1`, the outcome in experiment [1], in experiment [4] and in experiment [6] was inactive. In experiment [2], the fluorescence, percent of control (lower = inhibition) turned out to be 43.9%. Moreover, the GTP binding, percent of control in experiment [3] is 115%. The compound also had a GTP binding signal, raw median fluorescence (lower = inhibition) (MCF (arbitrary fluorescence units)) in experiment [5] of 128.

Regarding `COc1ccc(/C=C2\CCCC3C2=NN(C(=O)c2scnc2C)C3c2ccc(OC)c(OC)c2)cc1OC` (stereo not given), the outcome in experiment [1], in experiment [4] and in experiment [6] was inactive. In experiment [2], the fluorescence, percent of control (lower = inhibition) amounted to 76.7%. Moreover, the GTP binding, percent of control in experiment [3] came out at 122%. Further, the GTP binding signal, raw median fluorescence (lower = inhibition) (MCF (arbitrary fluorescence units)) in experiment [5] was found to be 138.

As to `O=C(CCl)Nc1cccn2ncnc12`, the compound was called inactive in experiment [1], in experiment [4] and in experiment [6]. In experiment [2], this compound registered a fluorescence, percent of control (lower = inhibition) of 37.7%. The compound also registered a GTP binding, percent of control in experiment [3] of 83%. In experiment [5], this compound had a GTP binding signal, raw median fluorescence (lower = inhibition) (MCF (arbitrary fluorescence units)) of 274.

On to `COc1cc([N+](=O)[O-])ccc1N=Nc1c(N)[nH]n(-c2ccccc2)c1=O`, for which the compound was called inactive in experiment [1], in experiment [4] and in experiment [6]. Moreover, the fluorescence, percent of control (lower = inhibition) in experiment [2] is 30.5%. The same compound displayed a GTP binding, percent of control in experiment [3] of 74.5%. In addition, in experiment [5], the GTP binding signal, raw median fluorescence (lower = inhibition) (MCF (arbitrary fluorescence units)) was determined as 188.

As for `COc1ccc(-c2cc(-c3ccccc3)c(C#N)c(=S)[nH]2)cc1`, the compound was called inactive in experiment [1], in experiment [4] and in experiment [6]. The compound also came in with a fluorescence, percent of control (lower = inhibition) in experiment [2] of 28.8%. The same compound returned a GTP binding, percent of control in experiment [3] of 69.8%. Moreover, the GTP binding signal, raw median fluorescence (lower = inhibition) (MCF (arbitrary fluorescence units)) in experiment [5] was determined as 225.

In the case of `CNC(=S)N=Nc1c(O)[nH]c2ccccc12`, the compound was called inactive in experiment [1], in experiment [4] and in experiment [6]. For the same compound, the fluorescence, percent of control (lower = inhibition) in experiment [2] worked out at 36.2%. In addition, the GTP binding, percent of control in experiment [3] came to 47%. In experiment [5], this compound had a GTP binding signal, raw median fluorescence (lower = inhibition) (MCF (arbitrary fluorescence units)) of 128.

As for `COc1cccc(C2CC(c3ccccc3)Nc3ncnn32)c1` (stereo not given), the result in experiment [1], in experiment [4] and in experiment [6] was inactive. This compound also had a fluorescence, percent of control (lower = inhibition) in experiment [2] of 38.6%. In experiment [3], this compound returned a GTP binding, percent of control of 80.1%. This compound displayed a GTP binding signal, raw median fluorescence (lower = inhibition) (MCF (arbitrary fluorescence units)) in experiment [5] of 242.

With `COc1ccccc1CNCc1sc(C(=O)O)cc1C`, the call in experiment [1], in experiment [4] and in experiment [6] was inactive. Moreover, in experiment [2], the fluorescence, percent of control (lower = inhibition) was 61.8%. Further, the GTP binding, percent of control in experiment [3] came to 85.7%. In experiment [5], this compound displayed a GTP binding signal, raw median fluorescence (lower = inhibition) (MCF (arbitrary fluorescence units)) of 35.2.

As for `Clc1cccc(Cl)c1/C=N\Nc1nccs1`, the call in experiment [1], in experiment [4] and in experiment [6] was inactive. The compound further had a fluorescence, percent of control (lower = inhibition) in experiment [2] of 96.7%. The compound further gave a GTP binding, percent of control in experiment [3] of 151%. Moreover, the GTP binding signal, raw median fluorescence (lower = inhibition) (MCF (arbitrary fluorescence units)) in experiment [5] amounted to 190.

For `CC(C)(C)C(=O)C#Cc1ccccc1`, the outcome in experiment [1], in experiment [4] and in experiment [6] was inactive. The fluorescence, percent of control (lower = inhibition) in experiment [2] came to 53.5%. Besides, in experiment [3], the GTP binding, percent of control came to 203%. This compound also displayed a GTP binding signal, raw median fluorescence (lower = inhibition) (MCF (arbitrary fluorescence units)) in experiment [5] of 55.8.

As for `O=C(CSc1ccc2nnc(-c3cccc(F)c3)n2n1)N1CCCc2ccccc21`, the call in experiment [1], in experiment [4] and in experiment [6] was inactive. In addition, the fluorescence, percent of control (lower = inhibition) in experiment [2] was 37.7%. This compound also showed a GTP binding, percent of control in experiment [3] of 83%. The GTP binding signal, raw median fluorescence (lower = inhibition) (MCF (arbitrary fluorescence units)) in experiment [5] was 209.
